SMILES strings stand for the structures. Some of the results follow. Results filed as inconclusive are left out. Activity calls are given as the source filed them. The call rests on the fitted dose curve; in most records, active means well fitted inhibition curve with a large enough effect; inconclusive means small, poorly fitted or top-dose-only effect, or effect the other way; inactive means flat fitted curve, though single readings scatter.

This experiment can be described thus: High Content Assay for Compounds that inhibit the Assembly of the Perinucleolar Compartment: WI-38 Cytotoxicity. The following applies: WI-38 normal lung fibroblasts, ATPLite luminescence ATP viability, 24 h; series mostly up to 46.1 µM. An excerpt:
High Content Assay for Compounds that inhibit the Assembly of the Perinucleolar Compartment
NIH Chemical Genomics Center [NCGC]
NIH Molecular Libraries Probe Centers Network [MLPCN]
Assay Submitter (PI): Sui Huang, Northwestern University, Feinberg School of Medicine, Cell and Molecular Biology, Chicago, Illinois.
The perinucleolar compartment (PNC) is a non-membrane-bound nuclear subdomain that is associated with but structurally distinct from the nucleolus. The PNC is a heritable trait, in which the number of PNCs per cell in daughter cells often mimics that of their mother cells. The PNC is heterogeneous in shape, is stable through interphase, disassembles during mitosis, and reassembles in early G1. The PNC is concentrated with newly synthesized RNA polymerase III (pol III) RNAs (MRP RNA, RNAse P H1 RNA, hY RNAs[hY1, 2, 5], Alu RNA, and SRP [7SL] RNA) and RNA binding proteins (nucleolin, PTB, CUG-BP, KSRP, Raver1, Raver2, and Rod).
Extensive in vitro studies have shown that the PNC is unique to tumor cells and preferentially forms in tumor cells derived from solid tissues. Examination of cancer cell lines from various origins and malignant capacities has shown that PNC prevalence correlates with the malignancy of tumors and has the potential to be developed as a pan-cancer prognostic marker.
Although the PNC is associated with a DNA locus and a handful of components have been identified, much remains to be investigated regarding the structure and function of the PNC and its mechanistic link to cancer. We have previously shown that PNC prevalence reduction is a valid strategy to identify compounds that can be used to study the structure and function of the PNC. It is necessary, however, to create a screening platform that is able to test a large number of compounds in an automated fashion. Here we report the development and robustness of an automated whole-cell phenotypic image-based screening assay that is capable of identifying such compounds.
We conducted a followup assay to measure the effect of the lead candidates on cell health in a non-metastatic line, WI-38, by measuring ATP levels (ATPLite).
1. Cells at a density of 75-90% confluency in T175 flasks were harvested using 7 ml TrypLE Express cell dissociation reagent. After dissociation (5 minutes room temperature incubation) 10 ml of complete media was added to the TrypLE/cell suspension. The liquid was transferred to a 50 ml Conical tube and cells were pelleted at 1000 RPM for 5 min. Supernatant was removed and cells were resuspended to a final density of 150-200 cells/ul in complete media.
2. Cells were plated in 5 ul volume (2000 cells/well) into 1536 well White solid bottom plates and allowed to recover and adhere at 37 C in a humidified 5% CO2 incubator for 4 hours.
3. After 4 hour incubation, compound libraries (23 nl of 12.5 uM in columns 5-48) were transferred to the plates in duplicate using a 1536 well pintool. Camptothecin positive control (59 uM final) was added to column 2 and 1:3 dilutions of camptothecin was added to column 3. DMSO negative controls were present in columns 1 and 4.
4. After a 24 hour incubation in the 37 C incubator, all wells were treated with 3 ul of ATPLite reagent using a multidrop combi dispenser (ThermoFisher). Bubbles that formed during dispensing were removed by spinning the plates for 1 minutre at 1500 RPM on a table top centrifuge.
5. Luminescencent signal was detected on a Viewlux CCD based imager (PerkinElmer) with a clear filter and a 30 second integration time.
The WI-38 normal human fetal lung fibroblast cell line was provided by Sui Huang of Northwestern University. The media and cell culture reagents were purchased from Invitrogen (Carlsbad, CA), ATPLite came from PerkinElmer.
Regarding `CC1(c2cccc([N+](=O)[O-])c2)CC(C)(C)N(C(=O)c2ccccc2)c2ccccc21` (stereo unspecified), the compound was classed as inactive.

With `Cn1c2ccccc2c(=O)c2c(=O)n(Cc3ccco3)c(COc3ccccc3)nc21`, the call was inactive.

Regarding `COC(=O)c1ccc(CSc2ccccc2C)o1`, the outcome was inactive.

For `CCOC(=O)c1c(-c2cccc(C)c2)csc1NC(=O)c1c(-c2ccccc2)noc1C`, the outcome was inactive.

Regarding `COC(=O)C1=C(C)N(c2ccc(Br)cc2)C(=O)/C1=C\c1ccco1`, the call was inactive.

For the compound `N=c1c2c(-c3ccccc3)c(-c3ccccc3)n(Cc3ccccc3)c2ncn1CCCO`, the outcome was inactive.

The values above are taken from PubChem BioAssay AID2729 (National Center for Advancing Translational Sciences (NCATS), 2010).
